Calls of active or inactive are those of the source. Unless noted, the rule behind the calls is not given here.
Experiments:
[1] = HepG2 liver cancer cell viability effects, profiling panel, resazurin fluorescence, 24 h, PK04 Diversity Set (AID 1172); settings: higher = more signal
[2] = basal S. cerevisiae growth modulation, no modifier, primary screen, OD600, strain BY4716, 24 h, basal condition (AID 1173); settings: OD600, 24 h, higher = more signal, called active from +8 up or from −8 down
[3] = MM1S myeloma cell viability, profiling panel, resazurin fluorescence, basal, 24 h, PK04 Diversity Set (AID 1174); settings: higher = more signal, called active from +8 up or from −8 down;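 note: MM1S multiple myeloma cell line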
[4] = molecular target: Dihydroorotate dehydrogenase (quinone), mitochondrial (Plasmodium falciparum (isolate 3D7)) (UniProt Q08210); assay: PfDHODH enzyme inhibitors, primary screen, biochemical, C-terminal His tag, absorbance 600 nm (AID 1175); settings: DCIP absorbance 600 nm, higher = more signal, called active from +8 up or from −8 down;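 note: recombinant parasite enzyme with a five histidine tag at its C terminus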
Chain of Dihydroorotate dehydrogenase (quinone), mitochondrial (Plasmodium falciparum (isolate 3D7)) (Q08210 whole entry, looked up): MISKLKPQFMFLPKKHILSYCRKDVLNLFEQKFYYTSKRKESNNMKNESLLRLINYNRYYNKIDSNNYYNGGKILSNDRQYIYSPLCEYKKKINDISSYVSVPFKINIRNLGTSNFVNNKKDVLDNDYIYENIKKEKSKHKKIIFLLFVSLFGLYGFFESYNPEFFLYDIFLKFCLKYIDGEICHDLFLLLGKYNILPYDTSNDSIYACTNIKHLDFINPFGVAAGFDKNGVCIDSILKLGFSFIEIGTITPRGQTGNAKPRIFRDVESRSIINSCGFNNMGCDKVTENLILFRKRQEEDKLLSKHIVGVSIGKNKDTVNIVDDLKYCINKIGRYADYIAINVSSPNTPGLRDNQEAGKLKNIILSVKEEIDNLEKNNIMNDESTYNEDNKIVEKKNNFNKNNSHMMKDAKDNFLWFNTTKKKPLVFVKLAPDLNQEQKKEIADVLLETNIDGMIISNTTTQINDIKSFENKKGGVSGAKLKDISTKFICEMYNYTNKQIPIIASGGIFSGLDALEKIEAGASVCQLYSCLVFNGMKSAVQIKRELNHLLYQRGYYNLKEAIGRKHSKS

[5] = P. aeruginosa biofilm formation inhibitors, primary screen, strain PAO1, LB-PBS medium, absorbance 600 nm (AID 1176); settings: P. aeruginosa PAO1 growth/biofilm, A600, 12 h; higher = more signal
[6] = S. cerevisiae RM11-1a growth modifiers, primary screen, strain RM11-1a, OD600, basal, 24 h (AID 1177); settings: OD600, 24 h, higher = more signal, called active from +8 up or from −8 down;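 note: cultures grown under basal conditions with no added stressor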
[7] = E. coli acrAB mutant growth effects, primary screen, E. coli filamentation inducers, strain DRC39, OD650, 24 h (AID 1178); settings: higher = more signal, called active from +8 up or from −8 down;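 note: growth measured as culture turbidity by optical density at 650 nm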
[8] = E. coli acrAB mutant growth effects, primary screen, E. coli filamentation inducers, strain DRC39, OD650, 48 h (AID 1179);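 note: screen aims at cell division blockers that make cells filament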; settings: E. coli DRC39 delta-acrAB growth, higher = more signal, called active from +8 up or from −8 down
[9] = RPMI8226 myeloma cell viability, profiling panel, resazurin fluorescence, basal, 24 h, PK04 Diversity Set (AID 1180); settings: higher = more signal;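 note: RPMI8826 multiple myeloma cell line at 5000 cells per well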
[10] = molecular target: E3 ubiquitin-protein ligase XIAP (Homo sapiens) (UniProt P98170); assay: XIAP binders, primary screen, biophysical, small-molecule microarray, fluorescence 635 nm (AID 1181); settings: small-molecule microarray binding, higher = more signal;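 note: score merges 667 nm emission and signal to noise over triplicate slides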
Chain of E3 ubiquitin-protein ligase XIAP (Homo sapiens) (P98170 whole entry, looked up): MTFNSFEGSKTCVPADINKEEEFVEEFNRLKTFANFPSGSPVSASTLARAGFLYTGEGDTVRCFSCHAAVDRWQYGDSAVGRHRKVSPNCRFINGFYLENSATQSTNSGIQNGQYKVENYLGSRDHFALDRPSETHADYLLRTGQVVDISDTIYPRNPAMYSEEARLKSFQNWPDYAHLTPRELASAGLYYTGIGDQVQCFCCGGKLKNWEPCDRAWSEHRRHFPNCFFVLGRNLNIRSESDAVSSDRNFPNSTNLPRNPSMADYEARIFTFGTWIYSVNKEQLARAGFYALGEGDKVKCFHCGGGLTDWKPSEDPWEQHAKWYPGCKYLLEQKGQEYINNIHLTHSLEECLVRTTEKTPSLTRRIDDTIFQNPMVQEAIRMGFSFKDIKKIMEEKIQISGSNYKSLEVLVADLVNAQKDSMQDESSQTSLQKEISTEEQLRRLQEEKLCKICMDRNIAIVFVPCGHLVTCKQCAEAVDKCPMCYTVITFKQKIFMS

[11] = tested on: XIP peptide (Xip251-270) binding; assay: small-molecule binders of XIP peptide, primary screen, biochemical, small-molecule microarray, fluorescence 635/667 nm, 0.1 µg/mL protein (AID 1182); settings: fluorescent protein binding, 635 nm, higher = more signal, called active from +8 up or from −8 down
[12] = tested on: XIP peptide (Xip251-270); assay: small-molecule binders of XIP peptide, primary screen, biochemical, small-molecule microarray, fluorescence 635/667 nm, 0.5 µg/mL protein (AID 1183); settings: small-molecule microarray binding, fluorescence 635 nm; higher = more signal
[13] = Plasmodium falciparum growth inhibition, primary screen, strain 3D7, DAPI fluorescence, 100 nL (AID 1184);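 note: parasites grown inside human red blood cells in medium with human serum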; settings: P. falciparum 3D7 growth, 3 d, higher = more signal
[14] = molecular target: Homeobox protein Hox-A13 (Mus musculus) (UniProt Q62424); assay: inhibitors of HoxA13-DNA binding, primary screen, biochemical, fluorescence polarization, labeled oligonucleotide (AID 1185); settings: 15 min, higher = more signal, called active from +8 up or from −8 down
Chain of Homeobox protein Hox-A13 (Mus musculus) (Q62424 whole entry, looked up): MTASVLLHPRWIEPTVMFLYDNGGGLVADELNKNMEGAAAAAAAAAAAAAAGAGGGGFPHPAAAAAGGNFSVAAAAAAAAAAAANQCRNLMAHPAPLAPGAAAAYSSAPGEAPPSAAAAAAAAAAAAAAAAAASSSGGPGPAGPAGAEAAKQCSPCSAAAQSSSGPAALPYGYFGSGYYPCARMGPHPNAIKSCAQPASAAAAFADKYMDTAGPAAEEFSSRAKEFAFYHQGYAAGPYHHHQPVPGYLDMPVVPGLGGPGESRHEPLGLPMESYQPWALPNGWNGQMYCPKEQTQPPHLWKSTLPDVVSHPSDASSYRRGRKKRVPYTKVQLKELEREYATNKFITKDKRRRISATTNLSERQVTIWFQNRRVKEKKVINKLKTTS

[15] = inhibitors of hydroxyurea-induced Chk1 phosphorylation, primary screen, imaging, HeLa, phospho-Chk1 antibody, percent positive cells (AID 1186); settings: hydroxyurea-induced phospho-Chk1 immunofluorescence imaging, higher = more signal
[16] = inhibitors of hydroxyurea-induced Chk1 phosphorylation, primary screen, imaging, HeLa, phospho-Chk1 nuclear intensity (AID 1187); settings: hydroxyurea-induced phospho-Chk1 immunofluorescence imaging, higher = more signal

Structure (SMILES) | z-score [1] | z-score [2] | z-score [3] | composite z-score [4] | z-score [5] | z-score [6] | z-score [7] | z-score [8] | z-score [9] | composite z-score [10] | composite z-score [11] | composite z-score [12] | z-score [13] | z-score [14] | z-score [15] | z-score [16]
C=C(C(=O)CC[C@H](OC(=O)c1ccccc1-c1ccccc1C(=O)O)c1cccc(OCCO)c1)C(C)C | -0.862 | -0.907 (inactive) | -0.69 (inactive) | -0.23 (inactive) | 0.804 (inactive) | -0.427 (inactive) | -1.08 (inactive) | -1.03 (inactive) | -0.69 | 0.0617 | -0.145 (inactive) | 0.232 | -2.12 | -5.93 (inactive) | 0.442 (inactive) | -0.51 (inactive)
COC(=O)[C@@]1(Cc2ccc(F)cc2)[C@H]2c3cc(C(=O)N(C)C)n(CCc4ccc(OC)c(Br)c4)c3C[C@H]2CN1C(=O)c1ccccc1 | -1.73 | 0.233 (inactive) | -8.44 (active) | -3.85 (inactive) | 2.7 (inactive) | 0.399 (inactive) | -0.893 (inactive) | -1.49 (inactive) | -5.69 | -0.337 | -0.192 (inactive) | 0.167 | -1.75 | -5.01 (inactive) | -0.316 (inactive) | -0.869 (inactive)
O=C1O[C@@H](c2ccccc2)[C@@H](c2ccccc2)N2[C@@H](c3ccc(O)cc3)[C@]3(C(=O)Nc4ccc(C#CCCO)cc43)[C@@H](C(=O)N3CCN(c4ncccn4)CC3)[C@H]12 | 1.13 | 1.94 (inactive) | 0.609 (inactive) | 0.378 (inactive) | 1.77 (inactive) | 2.96 (inactive) | 1.08 (inactive) | 0.602 (inactive) | 0.509 | -0.197 | 0.678 (inactive) | 0.731 | -2.11 | -2.41 (inactive) | -0.193 (inactive) | 0.058 (inactive)
CCCCCN1CC=CC23O[C@@H]4/C=C\CCCOC(=O)C4[C@H]2C(=O)N(C(C)CO)[C@@H]3C1=O (some centres undefined) | 0.652 | 0.102 (inactive) | 0.295 (inactive) | -0.298 (inactive) | 0.398 (inactive) | 0.493 (inactive) | 1.25 (inactive) | 0.945 (inactive) | 0.541 | -0.162 | 0.221 (inactive) | 0.106 | 0.266 | -3.74 (inactive) | -0.107 (inactive) | 0.37 (inactive)
CC(=O)NCCCC[C@@H]1NC(=O)[C@@H]2C[C@H](C(=O)NCCCCCN)[C@H](c3ccc(O)cc3)N2C1=O | -0.714 | -0.12 (inactive) | 0.707 (inactive) | 0.143 (inactive) | 0.0094 (inactive) | -0.0659 (inactive) | -0.139 (inactive) | -0.515 (inactive) | 0.0794 | 0.492 | 0.0292 (inactive) | 0.891 | -1.13 | -3.21 (inactive) | 0.156 (inactive) | 0.317 (inactive)
CCOC(=O)C=Cc1cccc(C)c1O | -0.156 | -10.7 (active) | -0.753 (inactive) | -0.892 (inactive) | 0.0236 (inactive) | -4.67 (inactive) | 0.0457 (inactive) | -0.944 (inactive) | -0.529 | 0.0533 | 2.79 (inactive) | 0.159 | -1.44 | 0.534 (inactive) | -0.193 (inactive) | 0.0058 (inactive)
CCOc1cc(C(O)C2C=CC3C(=O)NC(=O)C3N2Nc2ccc(Cl)cc2Cl)ccc1O (centres undefined) | -1.37 | 0.203 (inactive) | -2.35 (inactive) | 0.0681 (inactive) | 1.4 (inactive) | 0.358 (inactive) | -0.748 (inactive) | -0.75 (inactive) | -1.68 | 0.659 | -0.736 (inactive) | 0.966 | 0.0361 | -2.05 (inactive) | 0.394 (inactive) | 0.627 (inactive)
C=C[C@@H](OC)[C@H](OC(=O)Nc1ccc(OC)cc1)c1ccc(O)c(F)c1 | -0.902 | -6.91 (inactive) | -0.967 (inactive) | -1.1 (inactive) | 0.741 (inactive) | -0.175 (inactive) | 0.146 (inactive) | -0.355 (inactive) | -0.877 | 0.252 | 0.65 (inactive) | 0.741 | -0.825 | -2.8 (inactive) | -0.528 (inactive) | -1.17 (inactive)
CN1C2C=C(CCCO)C(C3C(=O)N(C(N)=O)C(=O)C32)C1C1CC1 (centres undefined) | -0.444 | 0.796 (inactive) | -0.179 (inactive) | -0.884 (inactive) | -0.341 (inactive) | -0.18 (inactive) | -0.686 (inactive) | -0.743 (inactive) | -0.761 | 0.0361 | 0.379 (inactive) | -0.0081 | 1.89 | -7.09 (inactive) | -0.25 (inactive) | 0.161 (inactive)
C=CCOC(=O)[C@@H]1[C@H]2C(=O)O[C@H](c3ccccc3)[C@H](c3ccccc3)N2[C@H](c2ccc(OCCOC(=O)[C@@H]3C[C@@H]4C(=O)N[C@@H](CCCC[N+](C)(C)C)C(=O)N4[C@@H]3c3ccc(O)cc3)cc2)[C@@]12C(=O)Nc1ccc(I)cc12 | 0.945 | -0.398 (inactive) | -0.596 (inactive) | -2.02 (inactive) | 0.379 (inactive) | 1.39 (inactive) | -0.507 (inactive) | -0.809 (inactive) | -0.0426 | -0.124 | 0.481 (inactive) | 0.808 | -1.11 | 6.56 (inactive) | 0.355 (inactive) | 0.521 (inactive)
O=C(Cc1ccccc1)[C@H]1C2C=CCCC(c3ccccc3)=C2CN1Cc1ccccc1 (some centres undefined) | 1.37 | -2.98 (inactive) | 0.806 (inactive) | -0.658 (inactive) | 1.44 (inactive) | -0.546 (inactive) | 1.64 (inactive) | 1.29 (inactive) | 1.08 | -0.441 | 1.11 (inactive) | -0.0929 | 0.979 | -2.16 (inactive) | -0.171 (inactive) | 0.213 (inactive)
COC(=O)[C@]1(CCS(=O)(=O)c2ccccc2)N=C(c2ccc(OCCCO)cc2)O[C@@H]1c1ccccc1N=[N+]=[N-] | -1.28 | 0.141 (inactive) | -3.19 (inactive) | 1.02 (inactive) | 0.963 (inactive) | 2.53 (inactive) | 0.548 (inactive) | -0.718 (inactive) | -2.26 | -0.0502 | 1.48 (inactive) | 0.836 | -2.36 | -3.34 (inactive) | -0.265 (inactive) | -0.364 (inactive)
COc1cc2c(cc1O)C(C1CC1)N(C)CC2 (centres undefined) | 0.0514 | -0.391 (inactive) | 0.509 (inactive) | -0.501 (inactive) | -0.572 (inactive) | -0.0321 (inactive) | 0.115 (inactive) | 0.0029 (inactive) | -0.0158 | 0.175 | -0.198 (inactive) | 0.598 | -0.871 | -4.09 (inactive) | 0.2 (inactive) | 0.406 (inactive)
O=C1C2C=CC(C(O)C3CC=CCC3)N(Nc3ccccc3)C2C(=O)N1c1ccccc1 (centres undefined) | -0.868 | -1.22 (inactive) | -1.57 (inactive) | -0.558 (inactive) | 1.18 (inactive) | -0.197 (inactive) | -0.572 (inactive) | -0.658 (inactive) | -1.12 | 0.251 | 0.767 (inactive) | 0.748 | -0.653 | -3.25 (inactive) | 0.639 (inactive) | 0.201 (inactive)
C[N+](C)(C)CCCC[C@@H]1NC(=O)[C@@H]2C[C@H](C(=O)NCCCCCCN)[C@H](c3cccc(OCCO)c3)N2C1=O | -0.418 | -0.22 (inactive) | -0.0181 (inactive) | 0.441 (inactive) | -0.117 (inactive) | -0.0966 (inactive) | 0.342 (inactive) | 0.743 (inactive) | -1.3 | 0.215 | 1.52 (inactive) | 0.771 | -0.133 | -3.34 (inactive) | -0.529 (inactive) | -0.386 (inactive)
C=C[C@H]1C(C(=O)OCC)=CC[C@@H](c2ccccc2)N1S(=O)(=O)c1ccc(C)cc1 | 0.149 | 1.32 (inactive) | -0.172 (inactive) | 0.319 (inactive) | 0.257 (inactive) | 1.39 (inactive) | -0.621 (inactive) | -0.183 (inactive) | -0.667 | 0.199 | 0.413 (inactive) | 0.635 | -1.89 | -2.34 (inactive) | -0.229 (inactive) | -0.732 (inactive)
[N-]=[N+]=Nc1ccccc1C[C@]1(C(=O)O)COC(c2ccc(OCCCO)cc2)=N1 | -0.365 | -0.231 (inactive) | 0.037 (inactive) | 1.04 (inactive) | 0.0254 (inactive) | 0.212 (inactive) | 0.438 (inactive) | -0.8 (inactive) | 0.404 | 0.245 | 1.09 (inactive) | 0.907 | -1.54 | -4.69 (inactive) | 0.0118 (inactive) | 0.0756 (inactive)
C=CCC(OC(C)=O)[C@@H]1[C@@H](N(Cc2cccc3ccccc23)C(=O)Cc2ccc(OC)cc2)c2cc(OCCCO)ccc2N1C(=O)c1ccc(-c2ccccc2)cc1 (some centres undefined) | -0.433 | 0.376 (inactive) | 0.551 (inactive) | -0.547 (inactive) | -0.121 (inactive) | -0.352 (inactive) | 0.144 (inactive) | -0.165 (inactive) | 0.0598 | -0.224 | 0.377 (inactive) | 0.309 | -2.3 | -1.94 (inactive) | 0.577 (inactive) | -0.13 (inactive)
O=C1OCCC/C=C\[C@H]2OC34C=CCN(c5ccc6ccccc6c5)C(=O)[C@H]3N(CCO)C(=O)[C@@H]4C12 (some centres undefined) | -0.75 | 0.307 (inactive) | -0.997 (inactive) | 0.257 (inactive) | -0.634 (inactive) | 0.571 (inactive) | -0.937 (inactive) | -1.04 (inactive) | -0.15 | 0.275 | 0.314 (inactive) | -1.38 | -1.05 | -5.35 (inactive) | -0.234 (inactive) | -0.0994 (inactive)

— PubChem BioAssay
